The values below come from PubChem BioAssay (EPA / NIEHS).

As usually defined, the AC50 is the concentration giving half of the maximal activity seen.

The structures appear in SMILES notation. A structure can be active in one record and inactive in another. Active and inactive are the calls of the source. How the source made its calls: active means hit-call score of the fitted dose curve at least 0.9, where 1 is the maximum; inactive means score below 0.9.

Read-out in this assay: Pselectin, SELP (gene 6403)
Description: BSK_4H_Pselectin: BioMAP Diversity Plus: 4H Assay for Pselectin Biomarker Activity (AID 2283026). Particulars: primary human endothelial cells (HUVEC); actives raise or lower the signal. How it is done: BSK_4H is a cell-based, multiplexed-readout assay that uses umbilical vein endothelium, a human vascular primary cell, with measurements taken at 24 hours after chemical dosing in a 96-well plate.BSK_4H_Pselectin is an assay component measured in the BSK_4H assay. It measures P-Selectin antibody related to regulation of gene expression using ELISA technology.Data from the assay component BSK_4H_Pselectin was analyzed into 1 assay endpoint. This assay endpoint, BSK_4H_Pselectin, was analyzed with bidirectional fitting relative to DMSO as the negative control and baseline of activity. Using a type of binding reporter, gain or loss-of-signal activity can be used to understand changes in the signaling as they relate to the gene SELP. Furthermore, this assay endpoint can be referred to as a primary readout, because this assay has produced multiple assay endpoints where this one serves a signaling function. To generalize the intended target to other relatable targets, this assay endpoint is annotated to the cell adhesion molecules intended target family, where the subfamily is selectins.
The levels of cell surface (or secreted, indicated by the prefix "s") biomarker endpoints were measured by ELISA. Overt cytotoxicity to cells in confluent adherent cultures (all systems other than the BT system) was assessed by measuring total protein levels using sulforhodamine B (SRB) staining in parallel cultures at the time of biomarker measurements, indicated as SRB endpoints. For proliferation assays for adherent cell types, individual cell types are cultured at sub-confluence and relative cell numbers quantified by SRB staining at time points optimized for each system (48 h: 3C and CASM3C systems; 72 h: BT and HDF3CGF systems; 96 h: SAg system). SRB was performed by staining cells with 0.1% SRB after fixation with 10% TCA and reading wells at 560 nm.Viability and proliferation of PBMC (T cells) was quantified by Alamar Blue reduction for the SAg and BT systems. For PBMC viability (referred to as PBMC Cytotoxicity within the assay endpoint names), cells were plated (75,000/well in a 96-well plate) and then chemical samples added for 1 h before addition of activators, SEB and TSST-1 (20 ng/mL final concentration each). Cells were incubated for 90 h. Then, Alamar Blue (20 uL/well) (Invitrogen, Cat DAL1100) was added for 6 h, and the plates were read with a fluorescence microplate reader at 546/580 nm (excitation/emission). For PBMC proliferation, cells were plated and activated as above but incubated for only 16 h prior to addition of Alamar Blue. Plates were read after 6 h.
On to `CC(C)(C)c1ccc(O)cc1`, for which the outcome was inactive. Still for that read-out and setting: as for `O=C(O)C1C(C(=O)O)C2(Cl)C(Cl)=C(Cl)C1(Cl)C2(Cl)Cl` (stereo not given), the entry is “inactive”.

With `CCOP(=S)(OCC)SCS(=O)(=O)CC`, the outcome was inactive.

Consider `ClC1=C(Cl)C2(Cl)C3C(Cl)C(Cl)CC3C1(Cl)C2(Cl)Cl` (stereo not given), for which the AC50 was 24.7 µM (active). In the case of `CCCN(CCC)c1c([N+](=O)[O-])cc(C(C)C)cc1[N+](=O)[O-]`, the outcome was inactive. Same read-out and setting: as for `c1ccc2c(c1)Nc1ccccc1S2`, the entry is “inactive”. The same measure, in the same setting: as for `[N-]=[N+]=[N-]`, the entry is “inactive”.

Consider `CCOC(=O)c1ccccc1C(=O)OCC`, for which the result was inactive.

As to `COP(=O)(O)OC`, the result was inactive.

Turning to `Nc1ccc2ccccc2c1`, the result was inactive.

Regarding `Cc1ccc([N+](=O)[O-])cc1C`, the result was inactive. Same read-out and setting: as for `CC(Cl)CN(C)C` (stereo not given), the entry is “inactive”; as for `O=C(O)C(F)(F)C(F)(F)C(=O)O`, “inactive”. Same read-out and setting: as for `CCC(C)(C)c1ccc(O)cc1`, the entry is “inactive”. Still for that read-out and setting: as for `Cc1c([N+](=O)[O-])cc2c(c1[N+](=O)[O-])C(C)(C)CC2(C)C`, the entry is “inactive”; as for `c1nc[nH]n1`, “inactive”.

`Nc1ccc([N+](=O)[O-])cc1Cl`: the result was inactive. Still for that read-out and setting: as for `CCOP(=S)(Oc1ccc([N+](=O)[O-])cc1)c1ccccc1` (stereo not given), the entry is “inactive”; as for `Cc1ccc(O)cc1C`, “inactive”. As to `O=c1ssc(Cl)c1Cl`, the AC50 is 4.74 µM (active). As to `Nc1cc2c3c(c1)C(c1ccccc1)=N[C@@H](NC(=O)c1cccnc1)C(=O)N3CC2`, the result was inactive. The same measure, in the same setting: as for `CC(O)C(F)(F)C(F)(F)F` (stereo not given), the entry is “inactive”; as for `CCCCN(CCCC)N=O`, “inactive”. Same read-out and setting: as for `c1ccc2c(c1)sc1ccccc12`, the entry is “inactive”.

With `CCOS(=O)(=O)OCC`, the result was inactive. Turning to `CCOP(=S)(OCC)SCn1nnc2ccccc2c1=O`, the outcome was inactive. Turning to `C=CC(=O)OCC(F)(F)C(F)F`, the AC50 is 19.2 µM (active) and the outcome was inactive. Turning to `O=C(O)C(F)(OC(F)(F)C(F)(F)C(F)(F)F)C(F)(F)F` (stereo not given), the outcome was inactive. On the same count and under the same terms, as for `CC(C)(C)OOC(C)(C)C`, the entry is “inactive”. On the same count and under the same terms, as for `OCC1CO1` (stereo not given), the entry is “inactive”. On to `ClC(Cl)=C(c1ccc(Cl)cc1)c1ccccc1Cl`, for which the AC50 is 10.6 µM (active).

In the case of `CC(C)Nc1ccc(Nc2ccccc2)cc1`, the AC50 was 7.42 µM (active). For `CCCCOCCOP(=O)(OCCOCCCC)OCCOCCCC`, the result was inactive. Regarding `CCCCc1ccccc1`, the result was inactive. Consider `O=[N+]([O-])c1ccc(Cl)c(Cl)c1`, for which the outcome was inactive. The same measure, in the same setting: as for `Cc1ccc(N)cc1N`, the entry is “inactive”; as for `COCCOCCO`, “inactive”. On the same count and under the same terms, as for `OCC(F)(F)OC(F)(F)C(F)(F)OC(F)(F)CO`, the entry is “inactive”; as for `O=C(O)C(Cl)Cl`, “inactive”.
